# Screening data: PubChem, National Center for Advancing Translational Sciences (NCATS)
# JMJD2E inh: inhibitors of human JMJD2E histone demethylase | B2RXH2 | 230,000 tested, 1.6% active | AID 2147 | Potency, µM (top dose mostly 57.1 µM), for the others: top-dose activity change, negative = inhibition, hits mostly inhibitors | JMJD2E catalytic domain, FDH-coupled NADH fluorescence (FDH is formaldehyde dehydrogenase);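 further: 0% = wells with enzyme and -100% = buffer wells without enzyme; nearly all actives have a fitted effect of over 50% in size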
# Target sequence (B2RXH2 1-337 limits assumed): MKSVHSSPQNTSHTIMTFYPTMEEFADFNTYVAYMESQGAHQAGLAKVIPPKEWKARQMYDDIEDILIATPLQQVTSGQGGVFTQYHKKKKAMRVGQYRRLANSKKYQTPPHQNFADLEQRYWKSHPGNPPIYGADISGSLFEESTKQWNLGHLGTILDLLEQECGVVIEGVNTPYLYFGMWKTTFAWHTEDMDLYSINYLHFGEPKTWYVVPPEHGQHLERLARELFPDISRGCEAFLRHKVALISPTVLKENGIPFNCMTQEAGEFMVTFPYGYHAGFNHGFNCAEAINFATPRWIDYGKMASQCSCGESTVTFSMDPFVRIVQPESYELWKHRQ
# BLM helicase inh: inhibitors of human Bloom syndrome helicase BLM; P54132; recombinant BLM DNA unwinding, fluorescence dequenching; Potency, µM (doses to about 56.1 µM), without a hit: at the highest dose activity change, negative = inhibition, usual class: inhibitors; 350,000 tested, 0.2% active; AID 2528;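 further: plate controls were vehicle for no effect and no enzyme for full effect; nearly all actives have a fitted effect of over 35% in size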
# RECQ1 helicase: blocks DNA unwinding by human RECQ1 | P46063 | RECQ1 DNA unwinding, red fluorescence kinetic read | Potency, µM (doses to about 57.3 µM), without a hit: at the highest dose activity, negative = inhibition, most hits filed as inhibitors | 240,000 tested, 0.54% active | AID 2549;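 further: plate controls were vehicle for no effect and no enzyme for full effect; nearly all actives have a fitted effect of over 30% in size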
#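 RECQ1T1 50 nM; forked duplex (20 bp + 30-nt ss tails) 200 nM, ATP 2 mM final; pH 8.0, 2 mM MgCl2, 2.5 ug/ml poly(dI-dC); 15 min compound preincubation; discontinuous kinetic read over 2 h at RT.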
# APE1 inh: inhibitors of human APE1 endonuclease. recombinant APE1, TAMRA/BHQ-2 abasic DNA cleavage fluorescence. Potency, µM (titrated, usually from 65.8 µM), for the others: top-dose activity change, negative = inhibition, actives largely listed as inhibitors. 350,000 tested, 0.35% active;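 further: plate controls were vehicle for no effect and reference inhibitor for full effect; nearly all actives have a fitted effect of over 55% in size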
# Target sequence (P27695 whole entry, looked up): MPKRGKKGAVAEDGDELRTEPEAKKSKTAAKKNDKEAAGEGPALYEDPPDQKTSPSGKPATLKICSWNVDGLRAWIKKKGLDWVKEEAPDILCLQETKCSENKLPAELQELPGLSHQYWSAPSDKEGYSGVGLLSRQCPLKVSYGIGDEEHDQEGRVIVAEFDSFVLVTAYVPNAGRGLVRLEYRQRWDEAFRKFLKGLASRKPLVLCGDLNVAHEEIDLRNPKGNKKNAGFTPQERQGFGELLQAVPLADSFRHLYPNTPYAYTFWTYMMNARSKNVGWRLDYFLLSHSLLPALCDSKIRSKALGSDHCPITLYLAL
#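 Activity was derived from the fluorescence gain between first and third kinetic reads (60 s intervals, ex 525/em 598 nm) after 50 nM THF-abasic TAMRA/BHQ-2 duplex was added to 0.75 nM APE1 preincubated 15 min with compound.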
# KAT2A inh: inhibitors of human GCN5L2 histone acetyltransferase; GCN5L2 HAT assay, ThioGlo1 CoA-SH fluorescence; Potency, µM (series often up to 58.9 µM), for inactives: at the highest dose activity change, negative = inhibition, actives largely listed as inhibitors; 390,000 tested, 0.21% active
#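 Free CoA generated was detected with ThioGlo1 (50uM) fluorescence at Ex340nm/Em540nm, read immediately and after 20 min at room temperature. Enzyme, 20 nM in HEPES pH 7.5 buffer, saw compounds 15 min before adding 75uM H3(1-25) peptide and 70uM acetyl-CoA.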
# L3MBTL1 block: blocks human L3MBTL1; AID 485360; 230,000 tested, 0.66% active; AlphaScreen L3MBTL1–H3K9me1 peptide binding; Q9Y468; Potency, µM (doses to about 57.1 µM), inactives show top-dose activity, negative = inhibition, hits mostly inhibitors; further: nearly all actives have a fitted effect of over 60% in size
#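 AlphaScreen assay: L3MBTL1 (50 nM final) was preincubated 30 min at room temperature with biotinylated H3(1-15)K9me1 peptide (75 nM final), then 30 min with library compounds; streptavidin donor and nickel chelate acceptor beads (10 ug/mL final) added, 30 min dark.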
# Numbers without * were called inactive; i = inactive; ? = inconclusive; . = not tested or not shown; [ ] = dose if it differs, or a comment. The sample as a whole holds a higher share of hits than the screen did. Unless noted, the call rests on the fitted dose curve; in most records, active means well fitted curve in the direction sought with a large enough effect; inconclusive means small, poorly fitted or top-dose-only effect, or another doubt; inactive means no such curve, though single readings can be large; an effect the other way counts as inactive or inconclusive. Unless noted, on the % scale 0 is the no-effect control and ±100 the full control effect; potency means the concentration at half of the fitted maximal effect.
SMILES,JMJD2E inh,BLM helicase inh,RECQ1 helicase,APE1 inh,KAT2A inh,L3MBTL1 block
COc1ccccc1NC(c1cccnc1)c1ccc2cccnc2c1O (centres undefined),11.2µM*,-3.3%,-1.4%,7.3%,-1.3%,?
Cc1ccc(Cl)cc1NC1=C/C(=N\S(=O)(=O)c2cccs2)c2ccccc2C1=O,?,-18.1%,i,-4.4%,-9.2%[0.501 µM],.
N#Cc1c(-c2ccc(Br)cc2)no[n+]1[O-],.,.,.,-0.4%,.,.
COc1cc(/C=C/C(=O)/C=C(O)/C=C/c2ccc(O)c(OC)c2)ccc1O,20µM*,-2.2%,-17.2%,-3.6%,-7.7%,-6.4%
COC(=O)c1c(-c2cccs2)csc1NC(=O)c1ccc(OC)c(OC)c1,.,-4.4%,.,.,?,.
Cc1cc(C)c(C)c(S(=O)(=O)N[C@@H](C)C(=O)OCc2cc(=O)n3cc(Br)ccc3n2)c1C,?,-25.3%,24.0%,-1.8%,-4.4%,12.6µM*
O=C(O)CN1C(=O)/C(=C\c2ccccc2OCc2ccc(Cl)cc2Cl)SC1=S,.,-21.9%,.,30.7%,17.8µM*,?
CCn1ccnc1CN1CCc2c([nH]c3ccccc23)C1C(C)(C)C (centres undefined),-21.8%,-8.2%,i,2.4%,3.0%,-23.0%
N#Cc1c(N)nc(SCC(=O)C23CC4CC(CC(C4)C2)C3)c(C#N)c1-c1ccc(Cl)cc1,3.55µM*,-7.1%,i,1.8%,-26.7%,.
O=c1[nH]c2ccccc2nc1/C=C/c1ccc(O)cc1,15.8µM*,-7.5%,i,4.0%,0.0%,10.0%
O=C(c1cccc(S(=O)(=O)NCCOc2ccccc2)c1)N1CCN(c2ncccn2)CC1,-14.0%,-1.5%,0.9%,-1.7%,-3.3%,-5.6%
Cn1c(SCc2cc(=O)n3cc(Br)ccc3n2)nnc1C1COc2ccccc2O1 (centres undefined),-7.3%,0.2%,-16.6%,?,-13.8%,-7.8%
CCOc1cc(CNc2ccc(N3CCOCC3)cc2)cc(Br)c1OCC,-13.9%,-9.6%,?,3.4%,-10.7%,31.6µM*
COc1ccc(O)c(/C=N/NC(=O)CSc2nnc(C)n2-c2ccccc2)c1,22.4µM*,0.3%,-2.6%,-0.8%,36.1%,4.3%
CC1Cc2cc(S(=O)(=O)N3CCN(c4ccccc4F)CC3)ccc2N1C(=O)C1CCC1 (centres undefined),.,-5.9%,.,.,-9.2%,.
CCOC(=O)c1c(C)[nH]c2cc(Br)c(O)cc12,-0.1%,-1.2%,-6.7%,8.0%,-7.2%,1.3%
Cc1ccc(NC(=O)CSc2nc3ccccc3c3nc(CCc4c(C)n[nH]c4C)nn23)c(C)c1,.,0.4%,.,.,-10.7%,.
O=C(COc1ccccc1)NCC(=O)N/N=C/c1ccc(O)cc1O,14.1µM*,-2.1%,12.4%,12.1%,7.9%,.
O=C(N/N=C/C=C\c1ccco1)c1cccs1,?,17.8µM*,-12.1%,9.4%,?,6.31µM*
O=C1CCCC(O)=C1N=Nc1c(Cl)cc(Cl)cc1Cl,-9.9%,3.2%,25.1µM*,?,0.0%,-14.4%
O=C(/C=C\c1ccccc1)c1ccccc1O,.,0.7%[12.4 µM],i[11.5 µM],1.1%[12.4 µM],.,.
CC1(NC(=O)CC[N+](C)(C)CCO)CS(=O)(=O)CC1S(=O)(=O)[O-] (centres undefined),8.2%,5.5%,-6.4%,10.1%,-0.8%,12.6µM*
O=C(CCCN1C(=O)/C(=C\c2ccco2)SC1=S)Nc1ccc(O)cc1C(=O)O,.,39.6%,.,?,10µM*,.
Cc1[nH]c2ccccc2c1/C=C/c1cc[n+](C)cc1,3.3%,9.2%,-16.8%,2.5%,-16.8%,3.4%
Nc1ccc2nc3c(=O)n(CCc4ccccc4)c(=O)[nH]c3nc2c1,1.78µM*,-13.8%,-1.2%,-10.7%,-25.4%,.
SMILES,JMJD2E inh,BLM helicase inh,RECQ1 helicase,APE1 inh,KAT2A inh,L3MBTL1 block
COc1ccccc1N1C(=N)S/C(=C\c2ccc(-c3ccccc3C(=O)O)o2)C1=O,-2.1%,1.6%,?,28.2µM*,-12.0%,?
COc1ccccc1N1C(=O)CC(Nc2ccc(N3CCOCC3)cc2)C1=O (centres undefined),?,-21.5%,-21.0%,4.3%,-6.6%,-14.2%
Cc1ccccc1C(=O)OCc1cc(=O)n2nc(-c3cccs3)sc2n1,.,-5.8%,.,.,3.8%,.
CCN(Cc1ccncc1)Cc1c(O)ccc2cc(Br)ccc12,7.08µM*,-0.5%,-16.4%,-2.9%,-2.2%,-17.0%
COC1C(O)COC1/C=C/c1ccccc1 (centres undefined),.,-0.6%[12.4 µM],i[11.5 µM],?,.,.
COC(=O)c1sc(-c2cccs2)cc1NC(=O)/C=C/C(=O)O,?,15.8µM*,-6.6%,-3.2%,-12.7%,.
Nc1nc(=S)c2ncn(C3OC(CO)C(O)C3O)c2[nH]1 (centres undefined),?,?,?,25.1µM*,?,25.1µM*
CCN(CC)C(=S)SCC(=O)c1ccc(F)cc1,4.4%,0.5%,-1.1%,-4.9%,-4.0%,10.9%
CCCSc1nc2sc3c(c2c(=O)n1-c1ccccc1)CCC(C)C3 (centres undefined),.,-3.4%,.,.,-2.7%,.
CC(C)c1cnc2c(c1SCc1cccc(C(F)(F)F)c1)c(=O)n(C)c(=O)n2C,.,-3.2%,.,.,-1.3%,.
Cc1ccc2nsnc2c1NS(=O)(=O)c1c(C)ccc2nsnc12,-11.6%,-9.0%,i,-8.2%,-2.2%,-5.9%
O=C(O)c1cccc(C(=O)O)n1,8.91µM*,-0.4%,16.4%,13.3%,-5.2%,11.9%
COc1ccc2c(c1)nc(NCCCO)n2Cc1ccccc1,0.7%,-2.0%,-6.2%,8.7%,11.3%,.
O=C(CCc1ccc(S(=O)(=O)N2CCOCC2)cc1)N/N=C/c1ccc(O)c(O)c1O,10µM*,-28.6%,-2.0%,?,-18.7%,14.1µM*
O=C(O)c1cccc(Cl)n1,1.4%,2.0%,-0.8%,?,2.1%,-12.8%
COc1ccc(OC)c(-c2csc(NC(=O)Cc3ccc(F)cc3)n2)c1,.,-15.5%,.,59.9%,-8.9%,.
CCc1c(C)c2cc(Cl)c(O)c(CN(CC)CC)c2oc1=O,?,-1.7%,i,7.7%,-29.2%,5.2%
CN(C)c1ccc(NC(=O)CSc2nc3ccsc3c(=O)n2CCCCCC(=O)O)cc1,.,2.3%,.,.,-5.9%,.
COc1ccc(Cl)cc1NC(=O)c1cc2c(=O)n3ccccc3nc2s1,.,?,.,.,35.5µM*,.
CN(C)CCCN1C(=O)c2cccc3cccc(c23)C1=O,.,93.7%,.,-2.2%,1.1%,-4.2%
CSc1ccccc1NC(=O)c1cc2c(=O)n3ccccc3nc2s1,.,-4.3%,.,-3.3%,?,.
